High-throughput results: PubChem BioAssay, National Center for Advancing Translational Sciences (NCATS)
A selection: hits, their analogues and other compounds. The true share with any hit is near 0.95%.
TexasRed autofl: qHTS Assay for Spectroscopic Profiling in Texas Red Spectral Region; Compound fluorescence, Texas Red channel, 547/618 nm; hits give high values; max dye-equivalent concentration, M; hit rate 0.06% among 59,000; AID 587, 2007; in the data active = max dye-equivalent concentration above about 10 nM; inconclusive = between about 1.1 nM and that limit
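qHTS profiling of intrinsic compound fluorescence; 100 mM Tris pH 8.0; 15 min RT; ex 547 / em 618 nm; response expressed as Texas Red dye-equivalent concentration from six-point plate standard.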
A488 fluor: qHTS Assay for Spectroscopic Profiling in A488 Spectral Region; AID 591, 2007; compound autofluorescence, A488 spectral region, dye equivalency; Compound Type: qHTS ECL - MLSMR; max dye equivalency, M; hit rate 0.1% among 59,000
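Compounds pin-transferred into 100 mM Tris buffer, pH 8.0, incubated 15 min at room temperature, then imaged with 480 nm excitation/540 nm emission filters. Fluorescence converted to Alexa 488 dye-equivalent concentration via an on-plate six-point A488 standard curve.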
Resorufin fluor: qHTS Assay for Spectroscopic Profiling in Resorufin Spectral Region. hit rate 0.04% among 59,000. Compound fluorescence, resorufin region 547/598 nm, buffer; hits give high values. max dye-equivalent concentration, M
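Read-out: intrinsic compound fluorescence at ex 547/em 598 nm after 15 min at RT in pH 8.0 Tris (100 mM). Values expressed as resorufin-equivalent concentration from per-plate standard series.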
Fluorescein autfl: qHTS Assay for Spectroscopic Profiling in Fluorescein Spectral Region; max fluorescein-equivalent concentration, M; Compound autofluorescence, 480/540 nm, fluorescein-equivalent; hits give high values; AID 593, 2007; hit rate 0.91% among 59,000; in the data active = max fluorescein-equivalent concentration above about 10 nM; inconclusive = between about 1.1 nM and that limit
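Library compounds, added at multiple concentrations to pH 8.0 Tris buffer (100 mM), incubate 15 min at room temperature before CCD imaging at 480 nm excitation and 540 nm emission.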
A647 fluor: qHTS Assay for Spectroscopic Profiling in A647 Spectral Region; Compound fluorescence, A647 channel (570/671 nm), Tris buffer; max dye-equivalent concentration, M; 59,000 tested, under 10 active; AID 592, 2007;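 note: values scaled relative to a standard on each plate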
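Fluorescence read (570 nm ex, 671 nm em) after 15 min RT incubation of compounds in 100 mM Tris buffer, pH 8.0; values expressed as dye-equivalent concentration against a six-point A647 standard series on each plate.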
Rhodamine autofl: qHTS Assay for Spectroscopic Profiling in Rhodamine Spectral Region; hit rate 0.05% among 59,000; AID 594, 2007; Rhodamine-region fluorescence, 547/598 nm, Tris buffer; hits give high values; max dye-equivalent concentration, M; in the data active = max dye-equivalent concentration above about 11 nM; inconclusive = between about 1.1 nM and that limit
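Intrinsic compound fluorescence, ex 547 / em 598 nm, CCD imager. Tris 100 mM pH 8.0; 15 min RT. Output = rhodamine dye-equivalent concentration at each compound concentration.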
* hit, by the source's call; i = inactive; u = inconclusive. Unless noted, the rule behind the calls is not given here.

SMILES	TexasRed autofl	A488 fluor	Resorufin fluor	Fluorescein autfl	A647 fluor	Rhodamine autofl
COc1cc(C=C(C#N)C#N)cc(O)c1O	i	i	i	2.5e-08M*	3.7e-08	i
Cc1ccc(-n2c(O)c(C=Nc3ccccc3N)c(=O)[nH]c2=O)cc1C	i	i	i	u	3.2e-08	i
O=c1[nH]c(=O)n(-c2ccc(F)cc2)c(O)c1C=Nc1ccccc1N1CCCC1	i	u	i	4e-08M*	1.5e-08	i
CNc1ccc2oc(C[C@@H]3O[C@@]4(CC[C@H]3C)O[C@@H]([C@@H](C)C(=O)c3ccc[nH]3)[C@@H](C)C[C@H]4C)nc2c1C(=O)O	i	i	i	u	3.7e-08	i
COCCNC(=O)c1c(NC(=O)c2ccco2)n(Cc2ccccc2)c2nc3ccccc3nc12	i	i	i	1.1e-08M*	1.9e-09	i
Nc1c(C(=O)NCCc2ccccc2)c2nc3ccccc3nc2n1CCN1CCOCC1	i	i	i	u	3.6e-08	i
